RE007 growth inh: less growth of the S. pombe RE007 Vpr strain. S. pombe RE007 Vpr strain, BacTiter-Glo ATP luminescence, 24 h. Potency, µM (series often up to 92.2 µM), usual class: inhibitors. 360,000 compounds, 0.21% hits. AID 651644; active = well fitted falling curve with a large enough effect; inconclusive = small, poorly fitted or top-dose-only effect; inactive = no such curve, though single readings can be large or run the other way; note: nearly all actives have a fitted effect of over 50% in size
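Fission yeast RE007 carrying one integrated HIV-1 vpr copy, seeded at OD 0.01 in PMG+AL medium with 23 nL pinned compound. Grown 24 h at 30 degrees; viability read by BacTiter-Glo luminescence after 5 min.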
Tb PYK inh: blocks Trypanosoma brucei pyruvate kinase; Q57TT1; TbPYK enzyme, Kinase-Glo Plus ATP luminescence, 45 min; Potency, µM (titrated, usually from 76.8 µM), hits mostly inhibitors; 410,000 compounds, 0.12% hits; AID 624173; note: nearly all actives have a fitted effect of over 50% in size
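TbPYK + substrate in 50 mM TEA pH 7.2, 100 mM KCl, 10 mM MgCl2, 0.05% BSA, 0.01% Tween-20; cpd pinned; ADP 130 uM final; 45 min RT; Kinase-Glo Plus 10 min; luminescence endpoint.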
LmPK inhibitor: LmPK (Leishmania mexicana) enzyme inhibition; Potency, µM (series often up to 57.5 µM), hits mostly inhibitors; 290,000 compounds, 0.37% hits; Q27686; purified LmPK, Kinase-Glo ATP luminescence, 1 h
Target sequence (Q27686 whole entry, looked up): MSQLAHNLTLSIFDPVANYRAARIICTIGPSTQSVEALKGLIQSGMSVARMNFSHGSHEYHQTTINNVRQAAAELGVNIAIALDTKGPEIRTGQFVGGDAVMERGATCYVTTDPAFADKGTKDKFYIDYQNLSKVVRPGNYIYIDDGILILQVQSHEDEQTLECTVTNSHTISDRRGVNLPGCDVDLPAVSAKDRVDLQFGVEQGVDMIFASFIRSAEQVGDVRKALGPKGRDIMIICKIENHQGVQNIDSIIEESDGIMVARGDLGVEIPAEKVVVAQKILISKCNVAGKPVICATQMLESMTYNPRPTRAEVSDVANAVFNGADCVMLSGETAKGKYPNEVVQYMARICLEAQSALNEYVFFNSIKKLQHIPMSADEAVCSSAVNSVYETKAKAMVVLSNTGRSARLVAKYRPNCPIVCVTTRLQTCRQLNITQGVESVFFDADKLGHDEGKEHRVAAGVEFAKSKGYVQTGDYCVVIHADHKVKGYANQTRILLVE
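0.1 nM LmPK, 0.5 mM PEP, 0.1 mM ADP; 50 mM imidazole pH 7.2, 7 mM MgCl2, 50 mM KCl; 1 h RT. Kinase-Glo luminescence readout, normalized to no-enzyme (full inhibition) and uninhibited wells.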
Shiga toxin inh: blocks Shiga toxin action in Vero cells. Vero cells, Shiga toxin protein synthesis inhibition reporter. inhibition, % at 38.7 µM. 290,000 compounds, 9.2% hits. AID 2315; in the data active = inhibition mostly above about 28%, no sharp cut-off; inactive = mostly below about 43%
Cycloheximide cs: counter-screen hit for Shiga toxin inhibitors, cycloheximide; max response, %; cell reporter, cycloheximide protein synthesis inhibition counterscreen; 300,000 compounds, 12% hits; AID 2314; in the data active = max response mostly above about 13%, no sharp cut-off; inactive = mostly below about 14%; note: read at 38.3 µM for the half of the compounds with a filed dose
FBPA Giardia inh: inhibitors of Giardia lamblia fructose-1,6-bisphosphate aldolase; Potency, µM (highest dose often 59.6 µM), hits mostly inhibitors; A8B2U2; 290,000 compounds, 0.71% hits; purified Giardia FBPA; note: nearly all actives have a fitted effect of over 55% in size
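Giardia FBPA (40 nM reagent) was preincubated 10 min at RT with compound (up to 57.5 uM final), then substrate plus GAPDH/TPI/NAD/arsenate coupling system with diaphorase/resazurin was added; resorufin fluorescence (525/598 nm) was read after 20 min.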
A number is an active result; – = inactive; ? = inconclusive; · = not tested or not shown; [ ] = remark or other dose. The sample as a whole holds a higher share of hits than the screen did. Unless noted, calls come from the whole dose curve; as a rule, active = well fitted curve in the direction sought with a large enough effect; inconclusive = small, poorly fitted or top-dose-only effect, or another doubt; inactive = no such curve, though single readings can be large; an effect the other way counts as inactive or inconclusive.

SMILES	RE007 growth inh	Tb PYK inh	LmPK inhibitor	Shiga toxin inh	Cycloheximide cs	FBPA Giardia inh
Cc1ccc(S(=O)(=O)NC(CC(=O)O)c2cccs2)cc1 (configuration not stated)	–	–	–	–	–	–
CCN(CC)C(=O)CSc1nc(-c2ccccc2)cc(-c2ccc(OC)cc2)c1C#N	·	–	·	·	·	·
O=c1nc(Nc2ccccc2)oc2ccccc12	–	–	?	53.4	38.3	–
COc1ccc(CCNC2=NCCS2)cc1OC	–	–	–	31.8	41.1	–
Cc1onc(-c2c(F)cccc2Cl)c1C(=O)N1CCCc2ccccc21	–	7.1µM	–	–	–	–
COC(=O)C1CC1[C@H](NC(=O)c1cccnc1)c1ccccc1 (some centres not stated)	·	·	·	–	–	–
CCOC(=O)c1c(-c2ccccc2)cn2c(C)cc(C)nc12	–	–	–	71	35	–
Cc1ccc(-c2cc(-c3ccccc3)nc(N/N=C/c3cccnc3)n2)cc1	–	–	·	·	·	·
Nc1nc2ccc(Cc3ccncc3)cc2s1	–	–	–	77.5	20.4	–
COCCn1c(=O)cnc2cnc(OC)nc21	·	·	·	·	·	–
Cc1c(CCO)c(=O)[nH]n1C(=O)c1ccc(F)cc1	–	–	–	65	24	–
O=C(Cn1cc([N+](=O)[O-])cn1)N1CCCc2ccccc21	–	–	–	53	–	–
CC(C)(C)n1ncc2c(=O)n(Cc3cccc(Cn4cnc5c(cnn5C(C)(C)C)c4=O)c3F)cnc21	·	–	·	·	·	·
CCOc1cc2[nH]c(=O)n(CCCCC(=O)N3CCN(c4ccccc4OC)CC3)c(=O)c2cc1OCC	·	–	·	·	·	·
Cc1cccc(NC(=O)c2ccc(C(=O)Nc3cccc(C)c3)nc2)c1	–	–	–	64	–	–
Cc1cc2sc3ccccc3c(=O)c2c(C)c1O	–	–	–	85	71	–
Cc1cc(N2CCOCC2)ccc1/C=C1/SC(=O)NC1=O	–	?	16µM	–	31	–
COc1ccccc1-c1noc(-c2ccncc2)n1	–	–	?	63.8	26.8	–
COc1cc2c(cc1OC)CN(c1ccc(-c3ccccc3OC)nn1)CC2	?	–	–	–	–	–
O=C(N/N=C/c1c[nH]c2ccccc12)c1ccc([N+](=O)[O-])cc1Cl	–	–	–	–	–	–
COc1ccc(C(=O)/C=C/c2ccccc2F)c(OC(=O)c2ccc([N+](=O)[O-])cc2)c1	–	–	–	–	48.9	–
Cc1cc(C)c(NC(=O)Cn2c(=O)n(CCCCC(=O)NCc3ccccc3Cl)c(=O)c3ccccc32)c(C)c1	·	–	·	·	·	·
CCCCOC(=O)c1ccc(NC(=O)CSc2nc3c(c(=O)[nH]2)CCC3)cc1	·	–	·	·	·	·
COc1ccc(-n2c(C)cc(C(=O)CN3C(=O)c4ccccc4C3=O)c2C)cc1	–	–	–	–	20.4	–
CCOC(=O)c1cc2c(=O)n3cccc(C)c3nc2n(Cc2ccco2)c1=NC(=O)c1cccnc1	–	–	–	32.8	–	?
SMILES	RE007 growth inh	Tb PYK inh	LmPK inhibitor	Shiga toxin inh	Cycloheximide cs	FBPA Giardia inh
COc1c(OC(C)=O)ccc(/C=C/c2ccc3cccc(OCc4ccccc4)c3n2)c1[N+](=O)[O-]	–	–	–	52.8	34.8	–
CCN1C(C(=O)c2ccccc2)=C(OC(=O)COc2ccc(C)cc2)c2ccccc2S1(=O)=O	·	–	·	·	·	·
O=C(CN1C(=O)C2(SCC(=O)N2c2cccc(Cl)c2)c2ccccc21)NCCc1ccccc1 (configuration not stated)	·	–	·	·	·	·
Cc1cccc(C)c1NC(=O)c1csc(COCCO)n1	–[18.4 µM]	–	·	·	·	·
CCCCN(CCCC)CCNC(=O)c1cc(=O)[nH]c2ccc(S(=O)(=O)N3CCCCCC3)cc12	·	–	·	·	·	·
CC1(C)CC(=O)c2cc(-c3nc(-c4ccc(Br)cc4)cs3)c(=O)n(-c3ccccc3)c2C1	·	–	·	·	·	·
O=C(Cn1nnc(-c2cccs2)n1)NNC(=O)c1ccccc1Cl	–	–	–	–	–	–
COc1cccc(OCC(=O)O/N=C(\N)c2ccncc2)c1	–	–	–	59.3	27.7	–
C[C@H]1C=C(C(=O)NC2CC2)O[C@@H](OCc2ccc(CO)cc2)C1	–	–	–	–	13	–
COc1ccc2nc(NC(=O)CSc3nc(SC)ns3)sc2c1	–	–	–	72	47	–
CCOC(=O)c1ccccc1NC(=O)CSc1ncc2c(n1)-c1ccccc1N(CC)S2(=O)=O	·	–	·	·	·	·
C=CCn1c(SCC(=O)c2cccs2)nnc1-c1cccc(OC)c1	–	–	–	37	18	–
Cc1cccc(NC(=S)N(C)C)c1C	–	–	–	29.8	–	–
c1ccc(Sc2ncnc3c2oc2ccccc23)nc1	–	–	–	115	64	–
O=C(Nc1ccc2nn(-c3ccc(Cl)cc3)nc2c1)c1cc2ccccc2o1	·	–	·	·	·	·
O=C(c1nnsc1S(=O)(=O)c1ccc(Cl)cc1)N1CCOCC1	–	–	–	45	28	–
C[C@H]1CN([C@@H](C)CO)C(=O)c2cc(C#CC3CCCC3)cnc2O[C@H]1CN(C)C(=O)Cc1ccccn1	–	–	·	·	·	·
O=C(COC(=O)C1CC1)Nc1ccc(OC(F)F)cc1	–	–	–	24.1	25.8	–
CCOC(=O)C(NC(=O)CC)(Nc1ccccc1OC)C(F)(F)F (configuration not stated)	–	–	–	–	17	–
COc1ccc(OCC(=O)N2c3ccccc3CCc3ccccc32)cc1	–	–	–	–	–	–
CC(C)c1ccc(NC(=O)[C@@H](C)NC(=O)[C@@H]2Cc3ccccc3CN2)cc1	–	–	–	–	–	·
S=C(c1ccc(-c2cc(Cl)ccc2Cl)o1)N1CCOCC1	–	–	–	–	–	–
COc1ccc(-c2cn3cccnc3n2)cc1NC(=O)C(C)C	·	·	–	–	–	–
COc1ccccc1CNC(=O)COC(=O)C1CC1	–	–	·	·	·	·
COc1cc(C(=O)Nc2ccc3oc(-c4ccccc4)nc3c2)cc(OC)c1OC	·	–	·	·	·	·
SMILES	RE007 growth inh	Tb PYK inh	LmPK inhibitor	Shiga toxin inh	Cycloheximide cs	FBPA Giardia inh
C/C(=N\NC(=O)c1ccc(Cl)cc1)c1ccc2[nH]ccc2c1	–	–	–	–	24	–
CCc1ccc(NC(=O)[C@@H](NC(=O)[C@@H]2Cc3ccccc3CN2)C(C)CC)cc1 (some centres not stated)	–	–	–	–	16	?
COc1ccc(CNC(=O)c2ccccc2NC(=O)C2=C(C)OCCS2)cc1	–	–	·	·	·	·
CC[N+](CC)(CC)CC(=O)Nc1ccc(SC(F)F)cc1	–	–	–	–	–	–
CCOC(=O)c1ccc(NC(=O)C(CC)Sc2nc3ncccc3[nH]2)cc1 (configuration not stated)	·	–	·	·	·	·
Cc1ccc(C)c(N2CCN(C(=O)CN3C(=O)COc4ccc(S(=O)(=O)N5CCOCC5)cc43)CC2)c1	·	–	·	·	·	·
CCOC(=O)c1[nH]c2ccccc2c1NC(=O)NC(C)C	–	–	–	–	–	–
